Most compounds without a hit are left out; they make up all but 6.4% or so of the library.
VP16 counter: inhibits Gal4-VP16 luciferase reporter, ROR gamma counter-screen | Drosophila S2 Gal4-VP16 UAS-luciferase, luminescence, 20 h | Potency, µM (doses to about 53.6 µM), without a hit: at the top dose activity, negative = inhibition, hits mostly inhibitors | actives 3.5% (n = 310,000) | AID 2546;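 further: Gal4-VP16 expression switched on by copper sulfate through the metallothionein promoter; nearly all actives have a fitted effect of over 50% in size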
RORgamma inh: blocks mouse ROR gamma transcriptional activity; Drosophila S2 Gal4-RORgamma UAS-luciferase reporter, 20 h; Potency, µM (doses to about 53.6 µM), for inactives: top-dose activity change, negative = inhibition, usual class: inhibitors; actives 5.4% (n = 310,000); AID 2551; further: nearly all actives have a fitted effect of over 60% in size
Target sequence (P51450 whole entry, looked up, the tested form may be a part): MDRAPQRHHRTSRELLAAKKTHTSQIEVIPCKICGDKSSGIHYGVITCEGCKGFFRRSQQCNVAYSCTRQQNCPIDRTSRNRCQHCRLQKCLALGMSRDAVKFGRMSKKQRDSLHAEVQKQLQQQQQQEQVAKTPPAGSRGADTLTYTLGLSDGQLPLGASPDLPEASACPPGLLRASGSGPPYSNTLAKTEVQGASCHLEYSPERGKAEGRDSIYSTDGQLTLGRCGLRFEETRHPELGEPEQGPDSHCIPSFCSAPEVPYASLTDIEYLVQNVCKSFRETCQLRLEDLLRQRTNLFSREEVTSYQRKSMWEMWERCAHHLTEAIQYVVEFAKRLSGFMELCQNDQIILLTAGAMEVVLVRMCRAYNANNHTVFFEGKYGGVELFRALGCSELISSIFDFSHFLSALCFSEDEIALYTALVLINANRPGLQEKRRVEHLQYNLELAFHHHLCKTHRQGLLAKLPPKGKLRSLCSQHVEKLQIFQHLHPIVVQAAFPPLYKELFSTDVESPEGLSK
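Schneider cells (Drosophila), stable Gal4 DBD–ROR gamma + UAS-luc; 1 hr cmpd preincubation; Cu2+ induction 700 uM final; 20 hr ambient; luminescence.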
KinaseGlo FLuc: counter-screen: inhibitors of Kinase-Glo firefly luciferase; Potency, µM (top dose mostly 38.3 µM), without a hit: at the top dose activity change, negative = inhibition, actives largely listed as inhibitors; Kinase-Glo luciferase, ATP luminescence, 8 min; actives 0.28% (n = 200,000); Q27757; AID 1379; further: nearly all actives have a fitted effect of over 60% in size
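Luminescence was the read-out, taken after 8-minute incubation at ambient temperature. Luciferase turned over luciferin with 10 uM ATP in imidazole pH 7.2 buffer containing KCl, MgCl2, Tween 20 and BSA.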
Active calls of the source: *; u = inconclusive; x = no result shown; [ ] = dose if it differs, or a comment. The call rests on the fitted dose curve; in most records, active means well fitted curve in the direction sought with a large enough effect; inconclusive means small, poorly fitted or top-dose-only effect, or another doubt; inactive means no such curve, though single readings can be large; an effect the other way counts as inactive or inconclusive. On the % scale 0 is the no-effect control and ±100 the full control effect; potency means the concentration at half of the fitted maximal effect.

SMILES	VP16 counter	RORgamma inh	KinaseGlo FLuc
CC(/C=C/c1ccccc1)=N\NC(=O)c1cc(C)nc2ccccc12	u	14µM*	x
CN(C)C(CNC(=S)Nc1ccc(Cl)cc1)c1cccnc1 (stereo unspecified)	5%	9%	x
CC(C)N1C(=O)N(c2ccc(Cl)cc2)C(C)(O)CC1(C)C (stereo unspecified)	18%	-12%	x
CCCOc1ccc(/C(O)=C2/C(=O)C(=O)N(c3ccccn3)C2c2ccc(OC)cc2)cc1C (stereo unspecified)	3%	16%	x
CC(=O)c1ccc(NC(=O)CN2C(=O)COc3ccc(S(=O)(=O)N4CCCC4)cc32)cc1	1%	4%	x
Cc1cccc(C(=O)Nc2ccc(C(=O)/C=C/c3cccnc3)cc2)c1	u	28%[10 µM]	0%
COC(=O)Cc1ccc(NC(=S)N2CCCC(CO)C2)cc1 (stereo unspecified)	7.9µM*	11µM*	x
Cc1cccc(NC(=S)c2nc3ccccc3s2)c1	5µM*	1.1µM*	-11%
O=c1[nH]c2ccc(Cl)cc2c(-c2ccccc2)c1N1CCN(CCO)CC1	-4%	-15%	-4%
Cc1cc(C(=O)NC2CCCc3c2cnn3-c2ccc(C(C)(C)C)cc2)nn1C (stereo unspecified)	11µM*	u	x
Cc1ccc(-c2noc(-c3cc4ccccc4oc3=O)n2)cc1	1%	9%	-1%
C/C(=N/NC(=O)CNC(=O)c1ccco1)c1ccco1	-2%	-7%	x
CC(C)(C)c1ccc(OC(=O)c2ccc(-n3cncn3)nc2)cc1	3%	0%	-5%
COc1cc(OC)c(OC)cc1/C=N/NC(=O)CSc1ccccc1F	-4%	4%	x
COc1cc(CNC2CCCC2)cc(Cl)c1OCc1ccccc1F	-12%	-34%	-1%
NS(=O)(=O)c1ccc(CCNC(=O)CSc2nc3ccsc3c(=O)n2CCCCCC(=O)O)cc1	-4%	7.9µM*	-2%
c1nnc(NC2=NCCCCC2)s1	9%[0.365 µM]	32%	0%
CC(NC(=O)/C(=C\c1ccco1)NC(=O)c1ccccc1Br)C(=O)O (stereo unspecified)	-4%	3%	x
CCC(C)NC(=S)NNC(=O)c1ccc(C(C)(C)C)cc1 (stereo unspecified)	8.9µM*	10µM*	0%
NC(=O)C1=CN(C2OC(COP(=O)(O)OP(=O)(O)OC[C@H]3O[C@@H](n4cnc5c(N)ncnc54)[C@H](OP(=O)(O)O)[C@H]3O)C(O)C2O)C=CC1 (stereo partly specified)	x	x	-14%
Cc1ccc(NC(=S)N2CCCN(Cc3ccc(F)cc3)C2)c(C)c1	u	13µM*	0%
O=C(O)CNC(=S)NCc1ccccc1	-16%	-25%	1%
COc1cc(/C=N/NC(=O)c2c(C)nnn2-c2nonc2N)ccc1O	2%	4%	-1%
CC1(C(=O)O)CCC(C(=O)NNC(=O)c2ccccc2O)C1(C)C (stereo unspecified)	-1%	8%	x
O=C(Nc1ccccc1)C1=C[C@@H](c2ccc(Br)cc2)C[C@@H](OCCCCO)O1	7.1µM*	u	x
SMILES	VP16 counter	RORgamma inh	KinaseGlo FLuc
CCOC(=O)c1[nH]cnc1C(=O)NCc1ccccc1	-5%	-17%	x
Cc1cc(NC(=O)COc2ccccc2)ccc1Cl	9%	17%	x
CC(=O)[C@H](C(=N)C#N)C(=O)Nc1ccccc1	x	x	-1%[7.66 µM]
O=C(OCc1ccccc1)/C(=C/c1ccccc1Cl)NC(=O)c1ccco1	0%	u	x
COc1ccc(C2N=C(c3ccccc3)C(C)(C)N2O)cc1OC (stereo unspecified)	-17%	10µM*	3%
O=C1C(c2[nH]c3ccc(S(=O)(=O)O)cc3c2O)=Nc2ccc(S(=O)(=O)O)cc21	2%	6%	-3%[39.9 µM]
COc1ccc(NC(=O)CN2CCC(NC(=O)c3ccco3)CC2)c([N+](=O)[O-])c1	-1%	-2%	x
Cc1cc(OCC(=O)NC(C)C)ccc1Cl	-7%	1%	-1%
CCOc1ccc(CC(=NCCc2ccccc2)C2=C(O)CC(C)(C)CC2=O)cc1OCC	6%	30%	4%
O=C(Nc1cccnc1Cl)c1cc(-c2ccc(Br)cc2)on1	1%	9%	x
NC(CSS(=O)(=O)O)=N[C@@H]1C[C@H]2CC[C@@H]1C2	x	x	-4%[7.66 µM]
COC(=O)c1sccc1NC(=O)Nc1ccc(OC)cc1	u	-6%	x
O=C(Nc1nc2ccccc2[nH]1)c1ccccc1OC(F)F	10µM*	7.9µM*	x
CC1=NN(c2ccccc2)C(=O)/C1=C/c1cccc(C)c1	1%	33%	x
CC(C)n1c(-c2ccccc2)nc(=S)c2c1CCCC2	-6%	u	-5%
Cc1cc(=O)n2nc(N3CCC(C(=O)NCc4ccccc4F)CC3)sc2n1	6%	-7%	x
CCOc1ccccc1NC(=S)NCc1ccccc1	8.9µM*	7.1µM*	x
COc1ccc(Nc2nnc(SCC(=O)Nc3ccc4[nH]c(=O)[nH]c4c3)s2)cc1	0%	u	x
CCCOc1ccc(CC(=O)NCCc2ccccc2)cc1OC	-1%	-17%[1.91 µM]	x
S=C1Nc2ccccc2Sc2ccc(Cl)cc21	2.8µM*	1.8µM*	-3%
CCOC(=O)c1[nH]c(C)c(C(=O)OCC)c1C	3%	-3%	15%
Nc1ncnc2c1c(I)cn2C1OC(CO)C(O)C1O (stereo unspecified)	4µM*	5.6µM*	-5%
O=C(NCc1ccccn1)c1nc(-c2ccc(C(F)(F)F)cc2)no1	-13%	11%	-1%
Cc1ccc(OCCCc2c(C)n[nH]c2C)cc1	u	11µM*	8%
CCc1cc2c(=O)[nH]c(-c3ccccn3)nc2s1	25µM*	u	-5%
SMILES	VP16 counter	RORgamma inh	KinaseGlo FLuc
Cc1ccc(NC(=S)Nc2cccc(S(=O)(=O)Nc3c(C)n(C)n(-c4ccccc4)c3=O)c2)cc1	4%	11µM*	2%
CCOCCCNC(=S)N(Cc1ccccc1)Cc1nc2ccccc2c(=O)[nH]1	u	11µM*	2%
N#Cc1cnn2ccc(-c3cc(N4CCOCC4)ccc3[N+](=O)[O-])nc12	-1%	-36%	2%
CC(/C=C\C=C\c1ccccc1)=N\NC(=O)c1cncc(Br)c1	6.3µM*	4.5µM*	3%
Cc1ccc(C(=O)N/N=C\C2CC=CCC2)cc1[N+](=O)[O-] (stereo unspecified)	u	-38%	x
Cc1ccc(-n2ncc3c(SCc4cccnc4)ncnc32)c(C)c1	u	u	1%
O/N=C/c1cc(Cl)ccc1OCc1cccc2ccccc12	-13%	-2%	3%
COc1ccc(CNc2nc(=S)[nH]c3cc(OC)c(OC)cc23)cc1	u	16µM*	x
CC(=O)OCC1(C)CN(c2ccccc2)N(C(C)=O)C1=O (stereo unspecified)	-6%	14%	-2%
CCC1=C(c2ccc(C)cc2)S(=O)(=O)N=C1N1CCC(C(=O)NCCCN2CCCCC2)CC1	1%	0%	x
C/C=C(/C)C(=O)O[C@H]1C[C@@]2(C)O[C@H]2[C@@H](OC(C)=O)C2(C)CC[C@@](O)(C(C)C)C12 (stereo partly specified)	10%	20%	x
COc1ccc2[nH]c(C)c(CCN(Cc3cccs3)C(=S)Nc3ccccc3)c2c1	-22%	1.8µM*	-4%
COC(=O)C1=C(COc2ccc(C=O)cc2OC)NC(=O)NC1c1cc(C)ccc1C (stereo unspecified)	u	37%	-1%
